{"source": "PubChem BioAssay AID2069", "about": "(Sanford-Burnham Center for Chemical Genomics, 2009)", "note": "The campaign covered roughly 1,200 compounds. About 210 (18%) were called active. Rule as the data show it: active = inhibition above about 30%; inactive = the rest. A selection follows.", "data": [{"assay": "HTRF signal interference by compounds, confirmation, artefact control for SUMOylation inhibitor project, biochemical, uHTS (AID 2069)", "details": "HTRF interference counterscreen, fluorescence, at 35 µM, hits give high values", "values": [{"smiles": "CC(=O)OCCNc1cc(SCc2ccco2)c2nonc2c1[N+](=O)[O-]", "inhibition": "-1.55% (inactive)"}, {"smiles": "Cc1cc[n+](-c2[nH]c(=O)sc2/C=N/N=C(\\[O-])c2ccncc2)cc1", "inhibition": "-1.55% (inactive)"}, {"smiles": "CN(C)c1cc(Nc2cccc(O)c2)c([N+](=O)[O-])c2nonc12", "inhibition": "-1.05% (inactive)"}, {"smiles": "COc1ccc(-n2c(NC(=O)c3ccc(Br)o3)c(C#N)c3nc4ccccc4nc32)cc1", "inhibition": "12.1% (inactive)"}, {"smiles": "COc1ccccc1Oc1c(C)oc2cc(OC(=O)c3ccco3)ccc2c1=O", "inhibition": "36.7% (active)"}, {"smiles": "O=C(Nc1ccc2nc3ccccc3nc2c1)c1ccc(Br)cc1", "inhibition": "20.6% (inactive)"}, {"smiles": "Cc1ccc(N2CCN(Cc3ccccc3)CC2=O)c(C)c1", "inhibition": "-6.45% (inactive)"}, {"smiles": "COC(=O)c1cccc(-c2ccc(C(c3c(C)[nH][nH]c3=O)c3c(C)[nH][nH]c3=O)o2)c1", "inhibition": "-4.3% (inactive)"}, {"smiles": "O=c1c(-c2c(O)cc(O)c3c(=O)cc(-c4ccc(O)cc4)oc23)c(-c2ccc(O)cc2)oc2cc(O)cc(O)c12", "inhibition": "35.6% (active)"}, {"smiles": "O=C(COc1ccc2oc(-c3ccco3)cc(=O)c2c1)N1CCCCC1", "inhibition": "39.8% (active)"}, {"smiles": "CCOC(=O)c1c(C)oc2c1C(=O)c1ccccc1C2=O", "inhibition": "1.65% (inactive)"}, {"smiles": "NC1=NC(c2ccc(Cl)cc2)N(c2ccc(S(N)(=O)=O)cc2)C(N)=N1", "note": "(stereo not given)", "inhibition": "6.2% (inactive)"}, {"smiles": "Cc1oc2c(c(C)cc3oc(=O)c(CC(=O)NCC(=O)NCC(=O)NCC(C)O)c(C)c32)c1C", "note": "(stereo not given)", "inhibition": "47.8% (active)"}, {"smiles": "CN(c1ccccc1)c1ccc(/C=C(\\CCC(=O)O)c2nc3ccccc3s2)cc1[N+](=O)[O-]", "inhibition": "7.85% (inactive)"}, {"smiles": "CCOC(=O)c1c2ccc(OCC(=O)NN)cc2n2ccccc12", "inhibition": "29.6% (inactive)"}, {"smiles": "O=C1C=C(Nc2ccccc2)c2ccccc2C1=O", "inhibition": "-24.5% (inactive)"}, {"smiles": "O=C1C(=O)c2ccccc2C(O)=C1CCCCl", "inhibition": "-11.4% (inactive)"}, {"smiles": "CC(=O)c1cccc(NC(=S)Nc2cccc3ccccc23)c1", "inhibition": "0.85% (inactive)"}, {"smiles": "COc1ccc(-c2csc(NC(=S)NC(=O)/C=C/c3ccco3)n2)cc1OC", "inhibition": "10.6% (inactive)"}, {"smiles": "Cc1cc(OC(C(=O)O)c2ccccc2)c2c(C)c(Cc3ccccc3)c(=O)oc2c1", "note": "(stereo not given)", "inhibition": "21.4% (inactive)"}, {"smiles": "N#Cc1c(NC(=O)CSc2ncnc3sccc23)oc(-c2ccco2)c1-c1ccco1", "inhibition": "7.1% (inactive)"}, {"smiles": "COc1cccc(/C=N\\NC(=O)C2=NNC(=O)C2C)c1O", "note": "(stereo not given)", "inhibition": "24.4% (inactive)"}, {"smiles": "Oc1ccc(NCc2ccccc2OCc2ccccc2F)cc1", "inhibition": "-9.2% (inactive)"}, {"smiles": "Cc1c(CC(=O)O)c(=O)oc2c(C)c(OCc3ccccc3Br)ccc12", "inhibition": "-1.95% (inactive)"}, {"smiles": "Cc1ccc(N=C2NC(=O)/C(=C\\c3ccco3)S2)cc1", "inhibition": "-0.45% (inactive)"}, {"smiles": "Cc1ccc(Nc2nc(=O)c3cc([N+](=O)[O-])ccc3s2)cc1", "inhibition": "5.9% (inactive)"}, {"smiles": "O=C(O)/C=C/c1cn(-c2ccccc2)nc1-c1cc2ccccc2o1", "inhibition": "41.2% (active)"}, {"smiles": "Cc1cccn2cc(-c3ccc(S(=O)(=O)N4CCOCC4)cc3)nc12", "inhibition": "40.8% (active)"}, {"smiles": "COC(=O)c1c(C)oc(C)c1S(=O)(=O)NC(C)(C)C", "inhibition": "3.5% (inactive)"}, {"smiles": "COc1ccc(-c2cc(C(F)(F)F)n3ncc(C(=O)NCc4ccco4)c3n2)cc1", "inhibition": "44.1% (active)"}, {"smiles": "Cc1c(NC(=S)N/N=C/c2cc([N+](=O)[O-])ccc2O)c(=O)n(-c2ccccc2)n1C", "inhibition": "11.2% (inactive)"}, {"smiles": "O=C(/C=C\\c1ccco1)c1ccc(NC(=O)c2ccco2)cc1", "inhibition": "0.2% (inactive)"}, {"smiles": "CCOC(=O)C1CCN(C2=C(NS(=O)(=O)c3ccc(Br)cc3)C(=O)c3ccccc3C2=O)CC1", "inhibition": "-7.95% (inactive)"}, {"smiles": "COc1ccc(S(=O)(=O)/N=C2/NC(=O)/C(=C\\c3ccco3)S2)cc1", "inhibition": "-10.3% (inactive)"}, {"smiles": "O=C(Nc1ccccc1-c1nc2ccccc2s1)c1cccnc1Cl", "inhibition": "64% (active)"}, {"smiles": "CC(C)(C)c1cc(=O)n(-c2ccccc2)[nH]1", "inhibition": "-0.65% (inactive)"}, {"smiles": "CCc1cc2c(=O)c(Oc3ccccc3F)c(C)oc2c(CN(C)C)c1O", "inhibition": "62.9% (active)"}, {"smiles": "Nc1ccc2nc(-c3ccccc3)sc2c1", "inhibition": "66% (active)"}, {"smiles": "COc1ccccc1C1Nc2cccc3cccc(c23)N1", "inhibition": "-18.4% (inactive)"}, {"smiles": "N=c1c2cn[nH]c2nc(SCC(=O)c2ccc(Br)cc2)n1-c1ccc(Br)cc1", "inhibition": "0.5% (inactive)"}, {"smiles": "O=Cc1cn(-c2ccccc2)nc1-c1cc2cc(O)ccc2oc1=O", "inhibition": "11.8% (inactive)"}, {"smiles": "CCOc1ccc(N2C(=O)c3ccc(C(=O)OCC(=O)N(CC)C4CCS(=O)(=O)C4)cc3C2=O)cc1", "note": "(stereo not given)", "inhibition": "-4.1% (inactive)"}, {"smiles": "COc1cccc(/C=N/NC(=O)C(=O)N/N=C/c2cccc(OC)c2O)c1O", "inhibition": "48% (active)"}, {"smiles": "COc1cccc(Cn2cccc(NC(=O)NC3CCCCC3)c2=O)c1", "inhibition": "-4.4% (inactive)"}, {"smiles": "O=C(N/N=C/c1ccc(-c2ccc(S(=O)(=O)Nc3ncccn3)cc2)o1)c1cc2ccccc2cc1O", "inhibition": "28.5% (inactive)"}, {"smiles": "CCCc1cc(=O)oc2cc(OCC(=O)Nc3ccc(S(N)(=O)=O)cc3)ccc12", "inhibition": "21.4% (inactive)"}, {"smiles": "O=C(O)c1cccc(Cn2c(Cl)c(/C=N/NC(=O)c3cc4ccccc4cc3O)sc2=O)c1", "inhibition": "-2% (inactive)"}, {"smiles": "COc1cccc2c1C(=O)c1ccc3ccccc3c1C2=O", "inhibition": "5.5% (inactive)"}, {"smiles": "Cc1ccc(-c2cc(-c3ccccc3O)nc(N/N=C/c3cccnc3)n2)cc1", "inhibition": "52.2% (active)"}, {"smiles": "COc1ccccc1NC(=O)c1sc2nc(-c3ccco3)ccc2c1N", "inhibition": "26.8% (inactive)"}, {"smiles": "O=C(Cc1cccc2ccccc12)NN1C(=O)/C(=C\\c2cccnc2)SC1=S", "inhibition": "-7.8% (inactive)"}, {"smiles": "COc1cc(/C=N/NC(=O)c2ccccc2O)ccc1OCC(=O)Nc1ccccc1", "inhibition": "15.4% (inactive)"}, {"smiles": "Cc1[nH]n(-c2ccccc2)c(=O)c1C(c1cccc([N+](=O)[O-])c1)c1c(C)[nH]n(-c2ccccc2)c1=O", "inhibition": "-11.2% (inactive)"}, {"smiles": "O=C(NCc1ccccc1)Nc1cccn(Cc2ccccc2)c1=O", "inhibition": "-6.8% (inactive)"}, {"smiles": "Cc1ccc(/C=c2\\sc3nc(-c4ccco4)nn3c2=O)o1", "inhibition": "-1.1% (inactive)"}, {"smiles": "CC(NC(=O)Nc1ccc(O)cc1)(C(F)(F)F)C(F)(F)F", "inhibition": "1.45% (inactive)"}, {"smiles": "CN1C(=O)c2cccc3c(S(=O)(=O)NCc4ccco4)ccc1c23", "inhibition": "11.9% (inactive)"}, {"smiles": "COc1cc2c(C#N)c(N3CCN(c4ccccc4OC)CC3)nc(N)c2c(N)n1", "inhibition": "16.6% (inactive)"}, {"smiles": "O=C(N/N=C/c1ccccc1)c1ccc(CN2C(=O)c3cccc4cccc2c34)cc1", "inhibition": "38.8% (active)"}, {"smiles": "Cc1ccc(S(=O)(=O)C(C#N)c2nc3ccccc3nc2N2CCCC2)cc1", "note": "(stereo not given)", "inhibition": "-7.1% (inactive)"}, {"smiles": "C=CCOc1c(Br)cc(/C=C2\\SC(=Nc3ccccc3)NC2=O)cc1OC", "inhibition": "9.1% (inactive)"}, {"smiles": "Cc1c(C(=O)Nc2ccc(F)cc2)cn2c(nc3ccccc32)c1C#N", "inhibition": "19.4% (inactive)"}, {"smiles": "COCCCn1c(C(=O)N2CC(C)OC(C)C2)cc2c(=O)n3ccccc3nc21", "note": "(stereo not given)", "inhibition": "46.4% (active)"}, {"smiles": "O=C(NCc1ccccc1)c1ccc2nc(-c3ccco3)c(-c3ccco3)nc2c1", "inhibition": "15.6% (inactive)"}, {"smiles": "Cc1oc2c(c(C)cc3oc(=O)c(CC(=O)N[C@H](C(=O)O)C(C)C)c(C)c32)c1C", "inhibition": "56.9% (active)"}, {"smiles": "C/C(=N\\OCc1nc2ccccc2c(=O)n1/N=C/c1cc([N+](=O)[O-])ccc1O)c1ccccc1", "inhibition": "-16.2% (inactive)"}, {"smiles": "N#Cc1ccsc1NC(=O)CN1CCN(c2ccc(O)cc2)CC1", "inhibition": "14.3% (inactive)"}, {"smiles": "NC(=O)CC(NC(=O)Cc1cccc2ccccc12)c1ccc(NCCc2ccccc2F)c([N+](=O)[O-])c1", "note": "(stereo not given)", "inhibition": "0.5% (inactive)"}, {"smiles": "COc1ccc(Cc2n[nH]c(=S)n2NC(=O)Nc2ccc(C)cc2)cc1", "inhibition": "20.8% (inactive)"}, {"smiles": "Cc1cc2c(NC(=O)Nc3ccc(C(C)(C)C)cc3)cccc2nn1", "inhibition": "18.8% (inactive)"}, {"smiles": "Cc1c(C(=O)O)c(C(=O)O)nc2ccc(N3CCOCC3)cc12", "inhibition": "7.75% (inactive)"}, {"smiles": "Cc1ccccc1NC(=O)CN1C(=O)S/C(=C\\c2ccc(-c3cc(C(=O)O)ccc3C)o2)C1=O", "inhibition": "28.9% (inactive)"}, {"smiles": "CN(Cc1ccco1)C(=O)c1cc2c(s1)-c1ccc(Cl)cc1S(=O)(=O)C2", "inhibition": "-9.15% (inactive)"}, {"smiles": "NC(=O)C1CCN(C2=C(NS(=O)(=O)c3ccccc3)C(=O)c3ccccc3C2=O)CC1", "inhibition": "-13.8% (inactive)"}, {"smiles": "CCOC(=O)N1CCN(C(=O)c2cccn3c(=O)c4cc(Cl)ccc4nc23)CC1", "inhibition": "43.5% (active)"}, {"smiles": "COc1ccc2c(C)c(C(=O)NCC(C)O)oc2c1OC", "note": "(stereo not given)", "inhibition": "38% (active)"}, {"smiles": "Cc1cc(C)c(S(=O)(=O)/N=C2/C=C(SCC(=O)O)C(=O)c3ccccc32)cc1C", "inhibition": "-10.7% (inactive)"}, {"smiles": "Cc1ccc(NC(=O)CN2C(=O)S/C(=C\\c3cc(Cl)c(OCC(=O)O)c(Cl)c3)C2=O)cc1", "inhibition": "19.7% (inactive)"}, {"smiles": "CCOc1cc(CNc2ccc(N3CCN(C(C)=O)CC3)cc2)cc(Br)c1OC", "inhibition": "-8.4% (inactive)"}, {"smiles": "CN1CCCc2cc3c(C(F)(F)F)cc(=O)oc3nc21", "inhibition": "57.5% (active)"}, {"smiles": "O=C(Nc1ccc(F)cc1)C(=O)c1c(O)[nH]c2ccc([N+](=O)[O-])cc12", "inhibition": "-2.85% (inactive)"}, {"smiles": "O=c1oc(-c2cccs2)nc2sc3c(c12)CCC3", "inhibition": "40.5% (active)"}, {"smiles": "Cc1ccc(Cn2cccc(NS(C)(=O)=O)c2=O)cc1", "inhibition": "-3.15% (inactive)"}, {"smiles": "Oc1ccc(NC(=S)Nc2ccc(O)cc2)cc1", "inhibition": "19.6% (inactive)"}, {"smiles": "O=C(Nc1cccc2nsnc12)c1ccc(-c2cccc(Cl)c2)o1", "inhibition": "25.9% (inactive)"}, {"smiles": "O=C(Nc1cccnc1)c1cc2cc(Br)ccc2oc1=O", "inhibition": "-1.65% (inactive)"}, {"smiles": "N#Cc1c(N)n(-c2cccc(C(=O)O)c2)c2nc3ccccc3nc12", "inhibition": "33.5% (active)"}, {"smiles": "C=CCNC(=O)c1c(N)n(-c2cccc(S(N)(=O)=O)c2)c2nc3ccccc3nc12", "inhibition": "33% (active)"}, {"smiles": "COc1cccc(Cn2cccc(NC(=O)Nc3ccccc3C)c2=O)c1", "inhibition": "0% (inactive)"}, {"smiles": "CC(=O)C1=C(O)C=C(c2ccco2)CC1c1ccco1", "note": "(stereo not given)", "inhibition": "-2.85% (inactive)"}, {"smiles": "c1cc(Nc2ncnc3sc4c(c23)CCC4)ccn1", "inhibition": "42.9% (active)"}, {"smiles": "Cc1ccc(C)c(OCC(=O)Nc2nonc2NC(=O)COc2cc(C)ccc2C)c1", "inhibition": "-13.6% (inactive)"}, {"smiles": "COc1ccc(Cn2c(C)c(C)c(C#N)c2NC(=O)Nc2ccc(F)cc2)cc1", "inhibition": "1.75% (inactive)"}, {"smiles": "CC(=O)c1ccc(NC(=S)Nc2cccc3ccccc23)cc1", "inhibition": "14.1% (inactive)"}, {"smiles": "C=CCOc1c(Cl)cc(CNc2ccc3[nH]c(=O)[nH]c3c2)cc1OC", "inhibition": "-12.6% (inactive)"}]}]}
